Key:
Settings in all cases: Compound Concentration (nM):1000
MYLK4 = tested on: MYLK4
MYLK = tested on: MYLK
MYO3A = tested on: MYO3A
MYO3B = tested on: MYO3B
NDR1 = tested on: T1, NDR1
T1 construct: gene STK38

NDR2 = tested on: T2, NDR2
T2 construct: gene STK38L

NEK10 = tested on: NEK10
NEK11 = tested on: NEK11
NEK1 = tested on: NEK1
NEK2 = tested on: NEK2
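Further: KINOMEscan scanMAX binding as percent activity remaining versus control; lower means stronger binding.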

Row | SMILES | Percent Control (MYLK4) | Percent Control (MYLK) | Percent Control (MYO3A) | Percent Control (MYO3B) | Percent Control (NDR1) | Percent Control (NDR2) | Percent Control (NEK10) | Percent Control (NEK11) | Percent Control (NEK1) | Percent Control (NEK2)
1 | COc1cc(/C=N/Nc2ncnc3[nH]ncc23)ccc1O [GW578748X] | 38% | 68% | 100% | 100% | 73% | 100% | 100% | 28% | 70% | 100%
2 | CCc1ccc(Oc2nccc(-c3c(-c4ccc(F)cc4)ncn3C3CCNCC3)n2)cc1 [SB-242719] | 98% | 100% | 87% | 100% | 92% | 96% | 99% | 100% | 100% | 96%
3 | COc1cc(C=NNc2ncnc3c2cnn3-c2ccccc2)ccc1O [GW513184X] | 100% | 100% | 100% | 95% | 100% | 100% | 100% | 100% | 100% | 100%
4 | COc1cc2ncnc(Nc3ccc4c(cnn4Cc4ccccc4)c3)c2cc1OC.Cl [GW282449A] | 100% | 100% | 100% | 100% | 100% | 100% | 100% | 100% | 95% | 100%
5 | COc1ccc2cc(-c3c(-c4ccncc4)nc(-c4ccc(S(C)(=O)=O)cc4C)n3C)ccc2c1 [SB-633825] | 93% | 82% | 53% | 18% | 77% | 63% | 69% | 90% | 100% | 93%
6 | COc1cccc(-n2ncc3c(N/N=C/c4ccncc4)ncnc32)c1 [GW784752X] | 100% | 89% | 100% | 100% | 96% | 100% | 84% | 100% | 84% | 100%
7 | COc1ccc2c(-c3ccnc(Nc4cccc(OC(F)(F)F)c4)n3)cnn2n1 [GW810372X] | 60% | 100% | 100% | 100% | 100% | 96% | 100% | 100% | 85% | 100%
8 | COc1ccc2[nH]c3c4[nH]c5ccc(OC)cc5c4c4c(c3c2c1)C(=O)NC4=O [GW296115X] | 49% | 6.9% | 81% | 100% | 57% | 72% | 93% | 100% | 100% | 78%
9 | Cl.O=S1CCN(Cc2ccc(-c3ccc4ncnc(Nc5ccc(OCc6ccccc6)c(F)c5)c4c3)o2)CC1 [GW576924A] | 100% | 100% | 100% | 100% | 99% | 100% | 100% | 100% | 93% | 100%
10 | O=C(Nc1n[nH]c2nc(-c3ccc(O)cc3)c(Br)cc12)C1CC1 [SB-725317] | 100% | 56% | 48% | 100% | 100% | 100% | 100% | 100% | 99% | 100%
11 | CN1CCN(C(=O)c2ccc(NC(=O)Nc3ccc(N(C)c4ccnc(Nc5ccc(CS(C)(=O)=O)cc5)n4)cc3)cc2)CC1.Cl [GW830263A] | 98% | 100% | 7% | 23% | 54% | 100% | 94% | 100% | 63% | 89%
12 | NS(=O)(=O)c1ccc(N/N=C2\C(=O)Nc3ccc(C(=O)NCCc4c[nH]cn4)cc32)cc1 [GW300660X] | 87% | 79% | 100% | 100% | 77% | 100% | 100% | 100% | 100% | 100%
13 | COc1cc(N2CCN(C(C)C)CC2)ccc1Nc1nc(Nc2ccc(F)cc2C(=O)NC[C@@H](O)CO)c2cc[nH]c2n1 [GSK1392956A] | 82% | 0.3% | 88% | 100% | 99% | 91% | 34% | 100% | 82% | 99%
14 | COc1cccc(-c2c[nH]c3c(N/N=C/c4ccncc4)ncnc23)c1 [GW814408X] | 100% | 100% | 100% | 100% | 93% | 98% | 92% | 100% | 95% | 100%
15 | CN(C)CCNC(=O)Nc1ccc(N(C)c2ccnc(Nc3ccc(CS(C)(=O)=O)cc3)n2)cc1.Cl [GW830900A] | 100% | 100% | 99% | 92% | 86% | 100% | 87% | 100% | 92% | 90%
16 | COc1ccccc1-c1cc(/C=C2\C(=O)Nc3ncc(Br)cc32)cc(Br)c1O [GW442130X] | 100% | 100% | 75% | 100% | 97% | 74% | 100% | 100% | 95% | 100%
17 | NS(=O)(=O)c1ccc(N/N=C2\C(=O)Nc3ccc(Cl)cc32)cc1 [GW280670X] | 100% | 80% | 100% | 100% | 91% | 100% | 100% | 100% | 100% | 100%
18 | Cl.c1ccc(Cc2nc3ccc(Nc4ncnc5ccccc45)cc3[nH]2)cc1 [GR269666A] | 100% | 100% | 100% | 100% | 100% | 100% | 100% | 100% | 99% | 100%
19 | O=C1Nc2ccc(C(=O)c3ccco3)cc2C1=Cc1cc(Cl)c(O)c(Cl)c1 [GW406108X] | 69% | 51% | 34% | 100% | 95% | 88% | 3.3% | 100% | 78% | 83%
20 | COc1cc2ncn(-c3cc(O[C@H](C)c4ccccc4Cl)c(C(N)=O)s3)c2cc1OC [GSK237701A] | 45% | 94% | 100% | 100% | 84% | 100% | 95% | 78% | 51% | 3.7%

Row | SMILES | Percent Control (MYLK4) | Percent Control (MYLK) | Percent Control (MYO3A) | Percent Control (MYO3B) | Percent Control (NDR1) | Percent Control (NDR2) | Percent Control (NEK10) | Percent Control (NEK11) | Percent Control (NEK1) | Percent Control (NEK2)
21 | COc1ccc(COc2ccc(Cc3cnc(N)nc3N)cc2OC)cc1 [GW632580X] | 100% | 100% | 92% | 100% | 93% | 86% | 95% | 100% | 100% | 84%
22 | COc1cc(C)c(N(C)C(=O)CN(C)C)cc1Nc1nc(Nc2cccc(F)c2C(N)=O)c2cc[nH]c2n1 [GSK2219385] | 100% | 10% | 96% | 100% | 100% | 85% | 52% | 100% | 100% | 72%
23 | CC(C)COC(=O)c1ccc2c(c1)/C(=C/Nc1ccc(S(N)(=O)=O)cc1)C(=O)N2 [GW416981X] | 100% | 100% | 100% | 100% | 66% | 100% | 100% | 100% | 94% | 100%
24 | C[C@@H](Oc1cc(-n2cnc3ccc(OC4CCN(C)CC4)cc32)sc1C(N)=O)c1ccccc1Cl [GSK579289A] | 62% | 81% | 74% | 87% | 98% | 88% | 92% | 100% | 60% | 9.5%
25 | Nc1ncnc2occ(-c3ccc(NC(=O)Nc4cc(C(F)(F)F)ccc4F)cc3)c12 [GW770249X] | 100% | 100% | 9.7% | 15% | 94% | 100% | 100% | 100% | 89% | 77%
26 | Cl.O=C(Nc1ccc(Oc2ccc3[nH]c(NC(=O)c4ccccc4)nc3c2)cc1)Nc1cc(C(F)(F)F)ccc1F [GW709042A] | 100% | 99% | 100% | 100% | 100% | 100% | 100% | 100% | 89% | 100%
27 | Cl.O=C(Nc1ccc(Oc2ccc3[nH]c(NC(=O)c4ccco4)nc3c2)cc1)Nc1cc(C(F)(F)F)ccc1F [GW683134A] | 100% | 100% | 100% | 100% | 100% | 76% | 100% | 100% | 80% | 100%
28 | NS(=O)(=O)c1ccc(Nc2ncc(-c3ccccc3)o2)cc1 [GW572399X] | 81% | 100% | 100% | 100% | 83% | 100% | 100% | 100% | 84% | 100%
29 | CCn1c(-c2nonc2N)nc2c(C#CC(C)(C)O)nc(OCCNC)cc21.Cl [GSK949675] | 100% | 88% | 100% | 98% | 87% | 81% | 100% | 100% | 100% | 100%
30 | CC1=C(C(=O)Nc2ccc3[nH]ncc3c2)C(c2ccc(Cl)c(Cl)c2)CC(=O)N1 (stereo not shown) [GSK299115A] | 91% | 100% | 88% | 90% | 21% | 67% | 72% | 86% | 84% | 97%
31 | Cc1cc(O)cc(C)c1/C=C/c1cncc(C(N)=O)c1 [GW435821X] | 100% | 97% | 100% | 100% | 99% | 100% | 100% | 100% | 100% | 100%
32 | NS(=O)(=O)c1ccc(N/N=C2\C(=O)Nc3ccc(-c4cnco4)cc32)cc1 [GW276655] | 49% | 50% | 77% | 100% | 67% | 68% | 89% | 93% | 71% | 100%
33 | CCS(=O)(=O)c1ccc(OC)c(Nc2ncc(-c3cccc(F)c3)o2)c1 [GW621970X] | 100% | 100% | 100% | 100% | 100% | 100% | 100% | 93% | 84% | 100%
34 | CN(C)c1cc2c(Nc3ccc4c(cnn4Cc4ccccc4)c3)ncnc2cn1 [GW282974X] | 86% | 100% | 92% | 99% | 100% | 84% | 89% | 100% | 79% | 66%
35 | CCS(=O)(=O)c1ccc(OC)c(Nc2ncc(-c3cccc(OC)c3)o2)c1 [GW580509X] | 100% | 94% | 97% | 100% | 100% | 100% | 100% | 100% | 98% | 100%
36 | C/C(Nc1ccc(S(N)(=O)=O)cc1)=C1/C(=O)Nc2ccccc21 [GW335962X] | 100% | 70% | 66% | 100% | 65% | 87% | 100% | 100% | 75% | 100%
37 | COC(=O)Nc1nc2ccc(Oc3ccc(NC(=O)Nc4cc(C(F)(F)F)ccc4F)cc3)cc2s1.Cl [GW693917A] | 93% | 100% | 93% | 100% | 86% | 94% | 90% | 100% | 94% | 82%
38 | CC1=C(C(=O)Nc2ccc3[nH]ncc3c2)C(c2ccc3ccccc3c2)CC(=O)N1 (stereo not shown) [GSK270822A] | 78% | 93% | 90% | 100% | 28% | 61% | 65% | 81% | 87% | 85%
39 | NS(=O)(=O)c1ccc(N/N=C2\C(=O)Nc3ccc(C(=O)NCc4ccncc4)cc32)cc1 [GW300657X] | 83% | 45% | 68% | 100% | 76% | 82% | 48% | 40% | 80% | 79%
40 | Cl.O=C(O[C@H]1CN[C@H](C#Cc2cc3ncnc(Nc4ccc5c(cnn5Cc5ccccc5)c4)c3s2)C1)N1CCOCC1 [GSK200398A] | 91% | 100% | 100% | 100% | 100% | 100% | 96% | 100% | 68% | 72%
